# Screen size: about 5,500 compounds; about 2,000 (36%) were called active. About 18% were inconclusive and are not listed. The list shows a part of the results. A number with no mark means an inactive call. Rule as the data show it: active = normalized growth mostly below about 0.91 (no sharp cut-off); inconclusive = no clear call, values can overlap the other calls; inactive = mostly above about 0.92.
# Assay: chemical genetic growth profiling, strain panel (AID 1159580);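 also: tested at 20 µM; growth read once vehicle control cultures reached saturation at 30 °C; 1 = growth at the plate median or of vehicle wells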
# Details: growth OD
smiles,measurement,setting,value
COC(=O)Nc1nc2ccc(C(=O)c3ccccc3)cc2[nH]1,normalized growth,"S. cerevisiae deletion strains, locus YJR075W, strain HOC1, stronger effect = lower value",0.924
same,normalized growth,"S. cerevisiae deletion strains, locus YKL009W, strain mrt4, stronger effect = lower value",1.05
same,normalized growth,"S. cerevisiae deletion strains, locus YKL085W, strain MDH1 (second series), stronger effect = lower value",1.05
same,normalized growth,"S. cerevisiae deletion strains, locus YKL085W, strain MDH1, stronger effect = lower value",1.05
same,normalized growth,"S. cerevisiae deletion strains, locus YKL160W, strain elf1, stronger effect = lower value",0.894 (active)
same,normalized growth,"S. cerevisiae deletion strains, locus YKL190W, strain CNB1, stronger effect = lower value",1.01
same,normalized growth,"S. cerevisiae deletion strains, locus YKR001C, strain vps1, stronger effect = lower value",0.956
same,normalized growth,"S. cerevisiae deletion strains, locus YKR026C, strain gcn3, stronger effect = lower value",0.956
same,normalized growth,"S. cerevisiae deletion strains, locus YKR091W, strain srl3, stronger effect = lower value",1
same,normalized growth,"S. cerevisiae deletion strains, locus YLL001W, strain dnm1, stronger effect = lower value",0.933
same,normalized growth,"S. cerevisiae deletion strains, locus YLL026W, stronger effect = lower value",0.973
same,normalized growth,"S. cerevisiae deletion strains, locus YLL041C, strain sdh2, stronger effect = lower value",0.984
same,normalized growth,"S. cerevisiae deletion strains, locus YLR027C, strain aat2, stronger effect = lower value",0.94
same,normalized growth,"S. cerevisiae deletion strains, locus YLR039C, strain RIC1, stronger effect = lower value",0.938
same,normalized growth,"S. cerevisiae deletion strains, locus YLR058C, strain SHM2, stronger effect = lower value",1.02
same,normalized growth,"S. cerevisiae deletion strains, locus YLR102C, strain apc9, stronger effect = lower value",1
same,normalized growth,"S. cerevisiae deletion strains, locus YLR113W, strain HOG1, stronger effect = lower value",0.946
same,normalized growth,"S. cerevisiae deletion strains, locus YLR221C, strain rsa3, stronger effect = lower value",0.939
same,normalized growth,"S. cerevisiae deletion strains, locus YLR258W, strain gsy2, stronger effect = lower value",0.949
same,normalized growth,"S. cerevisiae deletion strains, locus YLR262C, strain YPT6 (second series), stronger effect = lower value",0.782 (active)
same,normalized growth,"S. cerevisiae deletion strains, locus YLR262C, strain YPT6, stronger effect = lower value",0.98
same,normalized growth,"S. cerevisiae deletion strains, locus YLR268W, strain sec22, stronger effect = lower value",0.98
same,normalized growth,"S. cerevisiae deletion strains, locus YLR320W, strain mms22, stronger effect = lower value",0.849 (active)
same,normalized growth,"S. cerevisiae deletion strains, locus YLR330W, strain CHS5, stronger effect = lower value",1
same,normalized growth,"S. cerevisiae deletion strains, locus YLR342W, strain FKS1 (second series), stronger effect = lower value",0.852
same,normalized growth,"S. cerevisiae deletion strains, locus YLR342W, strain FKS1, stronger effect = lower value",0.908 (active)
same,normalized growth,"S. cerevisiae deletion strains, locus YLR357W, strain rsc2, stronger effect = lower value",0.925
same,normalized growth,"S. cerevisiae deletion strains, locus YLR370C, strain arc18, stronger effect = lower value",0.946
same,normalized growth,"S. cerevisiae deletion strains, locus YLR371W, strain rom2, stronger effect = lower value",1.01
same,normalized growth,"S. cerevisiae deletion strains, locus YLR384C, strain iki3, stronger effect = lower value",1
same,normalized growth,"S. cerevisiae deletion strains, locus YLR418C, strain cdc73, stronger effect = lower value",0.932
same,normalized growth,"S. cerevisiae deletion strains, locus YML016C, strain PPZ1, stronger effect = lower value",1.01
same,normalized growth,"S. cerevisiae deletion strains, locus YML032C, strain rad52, stronger effect = lower value",0.957
same,normalized growth,"S. cerevisiae deletion strains, locus YML120C, strain ndi1, stronger effect = lower value",0.96
same,normalized growth,"S. cerevisiae deletion strains, locus YML124C, strain tub3, stronger effect = lower value",0.207 (active)
same,normalized growth,"S. cerevisiae deletion strains, locus YMR058W, strain fet3, stronger effect = lower value",0.968
same,normalized growth,"S. cerevisiae deletion strains, locus YMR078C, strain ctf18, stronger effect = lower value",0.986
same,normalized growth,"S. cerevisiae deletion strains, locus YMR125W, strain sto1, stronger effect = lower value",1.03
same,normalized growth,"S. cerevisiae deletion strains, locus YMR129W, stronger effect = lower value",0.987
same,normalized growth,"S. cerevisiae deletion strains, locus YMR205C, strain PFK2, stronger effect = lower value",0.806 (active)
same,normalized growth,"S. cerevisiae deletion strains, locus YMR223W, strain ubp8, stronger effect = lower value",0.965
same,normalized growth,"S. cerevisiae deletion strains, locus YMR231W, strain pep5, stronger effect = lower value",0.955
same,normalized growth,"S. cerevisiae deletion strains, locus YMR263W, strain SAP30, stronger effect = lower value",0.999
same,normalized growth,"S. cerevisiae deletion strains, locus YMR307W, strain GAS1, stronger effect = lower value",0.463 (active)
same,normalized growth,"S. cerevisiae deletion strains, locus YNL067W, strain RPL9B, stronger effect = lower value",0.978
same,normalized growth,"S. cerevisiae deletion strains, locus YNL071W, strain lat1, stronger effect = lower value",0.925
same,normalized growth,"S. cerevisiae deletion strains, locus YNL128W, strain TEP1, stronger effect = lower value",1.01
same,normalized growth,"S. cerevisiae deletion strains, locus YNL153C, strain GIM3, stronger effect = lower value",0.0819 (active)
same,normalized growth,"S. cerevisiae deletion strains, locus YNL183C, strain NPR1, stronger effect = lower value",0.827 (active)
same,normalized growth,"S. cerevisiae deletion strains, locus YNL209W, strain ssb2, stronger effect = lower value",0.971
same,normalized growth,"S. cerevisiae deletion strains, locus YNL233W, strain BNI4, stronger effect = lower value",0.814 (active)
same,normalized growth,"S. cerevisiae deletion strains, locus YNL248C, strain rpa49, stronger effect = lower value",0.977
same,normalized growth,"S. cerevisiae deletion strains, locus YNL250W, strain rad50, stronger effect = lower value",0.994
same,normalized growth,"S. cerevisiae deletion strains, locus YNL271C, strain bni1, stronger effect = lower value",1.01
same,normalized growth,"S. cerevisiae deletion strains, locus YNL298W, strain CLA4, stronger effect = lower value",1
same,normalized growth,"S. cerevisiae deletion strains, locus YNL307C, strain MCK1, stronger effect = lower value",0.742 (active)
same,normalized growth,"S. cerevisiae deletion strains, locus YNL322C, strain KRE1 (second series), stronger effect = lower value",0.901 (active)
same,normalized growth,"S. cerevisiae deletion strains, locus YNL322C, strain KRE1, stronger effect = lower value",0.997
same,normalized growth,"S. cerevisiae deletion strains, locus YNR049C, strain mso1, stronger effect = lower value",0.981
same,normalized growth,"S. cerevisiae deletion strains, locus YNR052C, strain pop2, stronger effect = lower value",0.91 (active)
same,normalized growth,"S. cerevisiae deletion strains, locus YOL006C, strain TOP1, stronger effect = lower value",0.968
same,normalized growth,"S. cerevisiae deletion strains, locus YOL012C, strain htz1",0.338
same,normalized growth,"S. cerevisiae deletion strains, locus YOL147C, strain pex11, stronger effect = lower value",0.988
same,normalized growth,"S. cerevisiae deletion strains, locus YOR001W, strain rrp6, stronger effect = lower value",0.925
same,normalized growth,"S. cerevisiae deletion strains, locus YOR061W, strain CKA2, stronger effect = lower value",1
same,normalized growth,"S. cerevisiae deletion strains, locus YOR069W, strain VPS5, stronger effect = lower value",0.993
same,normalized growth,"S. cerevisiae deletion strains, locus YOR070C, strain gyp1, stronger effect = lower value",0.949
same,normalized growth,"S. cerevisiae deletion strains, locus YOR080W, strain dia2, stronger effect = lower value",0.979
same,normalized growth,"S. cerevisiae deletion strains, locus YOR083W, strain WHI5, stronger effect = lower value",0.896
same,normalized growth,"S. cerevisiae deletion strains, locus YOR106W, strain vam3, stronger effect = lower value",0.855 (active)
same,normalized growth,"S. cerevisiae deletion strains, locus YOR136W, strain idh2, stronger effect = lower value",1.01
same,normalized growth,"S. cerevisiae deletion strains, locus YOR144C, strain elg1, stronger effect = lower value",1
same,normalized growth,"S. cerevisiae deletion strains, locus YOR184W, strain ser1, stronger effect = lower value",0.717 (active)
same,normalized growth,"S. cerevisiae deletion strains, locus YOR231W, strain MKK1, stronger effect = lower value",0.931
same,normalized growth,"S. cerevisiae deletion strains, locus YOR265W, strain rbl2, stronger effect = lower value",0.98
same,normalized growth,"S. cerevisiae deletion strains, locus YOR270C, strain vph1, stronger effect = lower value",1.07
same,normalized growth,"S. cerevisiae deletion strains, locus YOR290C, strain snf2, stronger effect = lower value",0.959
same,normalized growth,"S. cerevisiae deletion strains, locus YOR316C, strain cot1, stronger effect = lower value",1
same,normalized growth,"S. cerevisiae deletion strains, locus YPL051W, strain arl3, stronger effect = lower value",0.869 (active)
same,normalized growth,"S. cerevisiae deletion strains, locus YPL055C, strain LGE1, stronger effect = lower value",0.865
same,normalized growth,"S. cerevisiae deletion strains, locus YPL078C, strain atp4, stronger effect = lower value",0.931
same,normalized growth,"S. cerevisiae deletion strains, locus YPL106C, strain sse1, stronger effect = lower value",1.12
same,normalized growth,"S. cerevisiae deletion strains, locus YPL240C, strain hsp82, stronger effect = lower value",0.992
same,normalized growth,"S. cerevisiae deletion strains, locus YPL241C, strain CIN2, stronger effect = lower value",0.0733 (active)
same,normalized growth,"S. cerevisiae deletion strains, locus YPL256C, strain CLN2, stronger effect = lower value",0.914
same,normalized growth,"S. cerevisiae deletion strains, locus YPR119W, strain clb2, stronger effect = lower value",0.998
same,normalized growth,"S. cerevisiae deletion strains, locus YPR141C, strain kar3, stronger effect = lower value",1.03
same,normalized growth,"S. cerevisiae deletion strains, locus YPR163C, strain tif3, stronger effect = lower value",0.799 (active)
same,normalized growth,"S. cerevisiae deletion strains, locus YPR167C, strain met16, stronger effect = lower value",1
same,normalized growth,"S. cerevisiae deletion strains, strain wtn01, stronger effect = lower value",0.983
same,normalized growth,"S. cerevisiae strains, strain wild type, stronger effect = lower value",0.99
